In PubChem BioAssay AID602405 (Broad Institute, 2012):
Out of some 360,000 compounds screened, about 350 (0.097%) were called active. The sample holds actives, similar compounds and a random draw of the others, so the mix is not that of the screen. No stated cut-off is given here; in the data, active means inhibition above about 16% (passing the limit was not always enough); inconclusive means no clear call, values can overlap the other calls; inactive means below that.

What follows are molecules tested on UDP-N-acetylbacillosamine N-acetyltransferase PglD (Campylobacter jejuni) (assay: C. jejuni PglD acetyltransferase inhibitors, primary screen, biochemical, DTNB colorimetric, single point (AID 602405)). Conditions: purified PglD enzyme, DTNB colorimetric CoA detection; at 12.5 µM; active compounds read high.

inhibition, active:
Cc1ccc(S(=O)(=O)N2CCC(C(=O)NCC3CCCO3)CC2)cc1 (stereo unspecified) 34.1%
O=C(NCc1ccncc1)C1CCN(C(=O)c2cccc(Cl)c2)CC1 22.3%
CCCOc1ccc(F)cc1-c1cc(C(=O)Nc2ccc(F)cc2)[nH]n1 21.5%
CC(C)CCNC(=O)c1ccc2c(Cl)c3c(nc2c1)CCC3 58.9%

inhibition, inactive:
O=C(CNC(=O)c1ccco1)NNC(=O)c1ccc(Br)cc1 2.58%
CO[C@@H]1CN(C)C(=O)c2ccc(NC(=O)C3CCCCC3)cc2OC[C@@H](C)N(Cc2nccs2)C[C@@H]1C 1.22%
CC(C)C#Cc1ccc([C@@H]2[C@H]3CN(C(=O)NC(C)C)CCCCN3[C@H]2CO)cc1 1.97%
O=C(c1cccc(Cl)c1)N1CCN(Cc2ccccc2)CC1 -4.44%
CC(C)CCC(C)NC(=O)c1ccc2nccnc2c1 (stereo unspecified) -0.116%
Cc1noc(C)c1NC(=O)N(C)C[C@H]1Oc2c(NS(=O)(=O)c3cccs3)cccc2C(=O)N([C@@H](C)CO)C[C@@H]1C 0.536%
C[C@@H]1CN([C@H](C)CO)C(=O)c2cc(C#Cc3ccccn3)cnc2O[C@H]1CN(C)CC1CCOCC1 14.4%
COc1ccc(CNC(=O)CN2C(=O)c3ccccc3S2(=O)=O)cc1 -2.12%
CC(C)NC(=O)Nc1ccc2c(c1)C(=O)N([C@H](C)CO)C[C@@H](C)[C@@H](CN(C)S(=O)(=O)c1cccs1)OCCCC[C@@H](C)O2 -0.385%
O=C(C[C@H]1C=C[C@H](NC(=O)Nc2cc(F)ccc2F)[C@H](CO)O1)Nc1ccccc1 -2.58%
CNC(=O)C[C@H]1CC[C@H]2[C@H](COc3ccc(NC(=O)Nc4cccc(C)c4)cc3C(=O)N2C)O1 -0.336%
CN1CCN(C(=O)C[C@@H]2C=C[C@@H](NS(=O)(=O)c3cccc(F)c3)[C@@H](CO)O2)CC1 -7.9%
COc1ccccc1-c1cnc2c(c1)C(=O)N([C@@H](C)CO)C[C@@H](C)[C@H](CN(C)Cc1cccnc1)O2 1.03%
COCC(=O)Nc1ccc2c(c1)C(=O)N(C)[C@H]1CC[C@@H](CC(=O)Nc3cn(C)nc3C)O[C@@H]1CO2 2.19%
COc1ccccc1S(=O)(=O)N1CC[C@@H]2[C@H](CO)Nc3ccc(-c4ccccc4F)cc3[C@@H]21 2.37%
CC(C)C(=O)Nc1ccc2c(c1)C(=O)N(C)[C@@H]1CC[C@@H](CC(=O)NCCc3ccccc3)O[C@H]1CO2 -3.51%
CSCCC(NC(=O)c1ccccc1)C(=O)N1CCCCCCC1 (stereo unspecified) 6.24%
Cc1noc(C)c1S(=O)(=O)N(C)C[C@H]1Oc2ccc(NC(=O)Cc3ccccc3)cc2CC(=O)N([C@@H](C)CO)C[C@H]1C 2.8%
O=C([C@H]1[C@H](CO)[C@H]2Cn3c(cccc3=O)[C@@H]1N2Cc1cocn1)N1CCCCC1 -0.522%
CN1C(=O)c2cc(NC(=O)c3cccc(F)c3)ccc2OC[C@@H]2O[C@H](CC(=O)N3CCc4ccccc4C3)CC[C@@H]21 -1.96%
Cc1ccccc1-c1ccc2c(c1)O[C@H](CN(C)C)[C@H](C)CN([C@@H](C)CO)S2(=O)=O 4.9%
C[C@@H]1CN([C@H](C)CO)S(=O)(=O)c2ccc(C#Cc3ccccc3F)cc2O[C@@H]1CN(C)C(=O)c1ccc2c(c1)OCO2 -1.88%
C[C@H]1CN([C@@H](C)CO)C(=O)c2cc(N(C)C)ccc2O[C@@H]1CN(C)S(=O)(=O)c1ccc(Cl)cc1 14.8%
OC[C@H]1[C@@H](c2ccc(/C=C/c3ccccc3)cc2)[C@H]2CN(Cc3cccnc3)CCCCN21 -0.638%
C[C@H]1CCCCO[C@H](CN(C)C(=O)CCC(F)(F)F)[C@@H](C)CN([C@@H](C)CO)C(=O)c2cc(NC(=O)Nc3ccc4c(c3)OCO4)ccc2O1 0.932%
C[C@@H]1CN([C@@H](C)CO)C(=O)c2cc(C3=CCCCC3)cnc2O[C@H]1CN(C)CC1CCOCC1 4.78%
COc1ccc(NC(=O)Nc2cccc3c2O[C@H](CN(C)C(=O)Nc2cccc4ccccc24)[C@H](C)CN([C@H](C)CO)C3=O)cc1 2.27%
Cc1ccc(S(=O)(=O)NCC[C@H]2CC[C@H](NC(=O)c3ccccn3)[C@H](CO)O2)cc1 0.367%
COc1ccc(NC(=O)Nc2ccc3c(c2)C(=O)N([C@@H](C)CO)C[C@@H](C)[C@H](CN(C)Cc2ccc(Cl)c(Cl)c2)O3)cc1 6.96%
O=C(c1ccc(F)cc1)N1CCCCN2[C@@H](CO)[C@H](c3ccc(-c4ccccc4)cc3)[C@@H]2C1 1.69%
O=C(Nc1ccccc1)N[C@@H]1CC[C@H](CCn2cc(C3(O)CCCC3)nn2)O[C@@H]1CO 2.19%
CCOC(=O)CSC1=C(C#N)C(c2sccc2C)CC(=O)N1 (stereo unspecified) -0.988%
COC(=O)C[C@@H]1C[C@H]2c3cc(NC(=O)CN(C)C)ccc3O[C@H]2[C@H](CO)O1 1.44%
COc1cccc(S(=O)(=O)N[C@@H]2C=C[C@H](CC(=O)NC3CCC3)O[C@H]2CO)c1 -3.06%
C[C@H]1CCCCO[C@@H](CN(C)C(=O)Nc2cccc3ccccc23)[C@@H](C)CN([C@@H](C)CO)C(=O)c2cc(NS(=O)(=O)c3ccc(Cl)cc3)ccc2O1 19.9%
Cc1ccc(S(=O)(=O)NCC[C@H]2CC[C@H](NC(=O)c3ccccn3)[C@@H](CO)O2)cc1 1.02%
O=C(C[C@@H]1CC[C@H]2[C@@H](COC[C@@H](O)CN2C(=O)Nc2ccc(Cl)cc2)O1)NC1Cc2ccccc2C1 2.05%
COc1ccc(CNC(=O)C2CCN(C(=O)c3ccccc3)CC2)cc1 -3.01%
COC(=O)C[C@@H]1CC[C@H]2[C@@H](COC[C@H](O)CN2C(=O)Nc2ccccc2OC)O1 -0.947%
C[C@H]1CN([C@@H](C)CO)C(=O)c2cccc(NC(=O)Nc3cccc4ccccc34)c2O[C@@H]1CN(C)C(=O)NC1CCCCC1 0.764%
